Test results published in ChEMBL document CHEMBL3988442, “University of Dundee, Small-Polar-MMV Screening Library” (2021).

Legend:
[1] = target: T1, Aspartate--tRNA(Asp/Asn) ligase (Mycobacterium tuberculosis (strain ATCC 25618 / H37Rv)) (UniProt P9WFW3); assay: Assay for Asp RNA synthetase-1 from Mycobacterium tuberculosis; format: functional; design: scale not given: direction of the effect not stated beside the values; details: 30 µM; note: in the data most compounds retested in dose-response had high values
T1 sequence (whole entry): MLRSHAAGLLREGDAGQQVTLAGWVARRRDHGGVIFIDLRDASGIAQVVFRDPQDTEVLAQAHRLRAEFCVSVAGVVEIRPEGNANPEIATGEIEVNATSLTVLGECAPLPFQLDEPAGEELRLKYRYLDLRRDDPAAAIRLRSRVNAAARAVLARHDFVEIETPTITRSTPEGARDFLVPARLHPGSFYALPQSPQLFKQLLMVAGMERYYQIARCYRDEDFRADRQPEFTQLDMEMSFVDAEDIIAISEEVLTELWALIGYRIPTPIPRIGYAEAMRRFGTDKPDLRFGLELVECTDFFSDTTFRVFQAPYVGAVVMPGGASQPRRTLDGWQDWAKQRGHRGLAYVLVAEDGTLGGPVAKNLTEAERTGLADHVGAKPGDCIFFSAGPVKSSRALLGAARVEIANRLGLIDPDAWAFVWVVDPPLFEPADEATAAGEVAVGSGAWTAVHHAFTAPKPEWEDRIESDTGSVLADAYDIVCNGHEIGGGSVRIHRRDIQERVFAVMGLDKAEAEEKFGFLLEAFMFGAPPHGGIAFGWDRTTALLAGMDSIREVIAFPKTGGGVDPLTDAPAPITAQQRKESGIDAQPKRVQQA

[2] = target: Shiga toxin 2 (Escherichia coli O157:H7) (UniProt P09385+P09386); assay: E. coli 0.157:H7 Shiga Toxin SOP - stx2 screening assay; format: functional; design: scale not given: direction of the effect not stated beside the values; details: 30 µM

## Cc1csc(CCCNC(=O)[C@H]2CNC[C@@H](C(=O)N3CCCC3)C2)n1
[1]
  Percent Effect: -3.08%
[2]
  Percent Effect: -2.63%

## CN(C)C(=O)Cc1nc(CN2CCn3c(nnc3C3CC3)C2)cs1
[1]
  Percent Effect: -1.22%
[2]
  Percent Effect: 10.2%

## O=C1COc2c(cccc2C(=O)N2CCCCC2Cn2cccn2)N1 (stereo unspecified)
[1]
  Percent Effect: -0.721%
[2]
  Percent Effect: 27.1%
